The source of these data is PubChem BioAssay (Tox21).

Experiment [1] can be described thus: qHTS assay to identify small molecule that activate the aryl hydrocarbon receptor (AhR) signaling pathway - cell viability counter screen (AID 743086). Further: nearly all actives have a fitted effect of over 45% in size. Further: potency means the concentration at half of the fitted maximal effect. The procedure, abridged:
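HepG2-AhR-luc (HG2L7.5c1) cells, 4000/well, were preincubated 5 h at 37C, exposed to compound in qHTS format for 24 hr at 37C, then given CellTiter-Fluor for 30 min; viability was read as fluorescence in the reporter wells.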
A general note: In qHTS, concentration-response curves come from the screen itself.

Experiment [2] is described as follows: qHTS assay to identify small molecule phospholipidosis (PLD) inducers (AID 1259344; active means well fitted curve in the direction sought with a large enough effect; an effect the other way counts as inactive or inconclusive). The procedure, abridged: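 After 4 h attachment on collagen I, HepG2 cells were dosed with compound alongside LipidTOX Red, kept 24 h at 37 C, fixed, and imaged for lamellar phospholipid pits.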
Experiment [3] addresses Nuclear receptor subfamily 1 group I member 2 (Rattus norvegicus) (UniProt Q9R1A7). Description: Rat pregnane X receptor (rPXR) activation by small molecules, qHTS assay (AID 1346983). Further: nearly all actives have a fitted effect of over 20% in size. Further: potency means the concentration at half of the fitted maximal effect. The conditions noted are these: rPXR luciferase reporter cells, One-Glo luminescence, 24 h; max activation: stronger effect = higher value. The procedure, abridged: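 Cell-based rPXR luciferase reporter assay, 2,000 cells per well, rested 5hr at 37 C before compound addition in DMSO, then 24 hr at 37 C. One-Glo reagent was added and luminescence read after 30 min at room temperature.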

Experiment [4] has as its target Nuclear receptor subfamily 1 group I member 2 (Homo sapiens) (UniProt O75469). The experiment in a line: CYP3A4 induction through human pregnane X receptor (PXR) by small molecules, qHTS assay (AID 1346984). Further: nearly all actives have a fitted effect of over 40% in size. Further: potency means the concentration at half of the fitted maximal effect. The method, boiled down: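 Quantitative HTS in DPX-2 cells, i.e. HepG2 transfected with PXR response element and CYP3A4-promoter luciferase. Compounds in DMSO incubated 24hr at 37C; then P450-Glo CYP3A4 substrate, 3uM final, 3hr; One-Glo luminescence.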

The nature of experiment [5]: qHTS assay to identify aromatase inhibitors - cell viability counter screen (AID 743084).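 Further: cells stimulated with testosterone during compound exposure; nearly all actives have a fitted effect of over 55% in size.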 Further: potency means the concentration at half of the fitted maximal effect.
Experiment [6] deals with Aryl hydrocarbon receptor (Homo sapiens) (UniProt P35869). The experiment in a line: qHTS assay to identify small molecule that activate the aryl hydrocarbon receptor (AhR) signaling pathway (AID 743085). Further: nearly all actives have a fitted effect of over 15% in size. Further: potency means the concentration at half of the fitted maximal effect.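 On activation: HG2L7.5c1 human HepG2 liver cells with stably integrated DRE-driven firefly reporter; series mostly up to about 70 µM.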 The procedure, abridged:
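Steps: seed HepG2-AhR-luc cells; allow 5 h at 37C; pin-transfer test compound or vehicle; incubate 24 h at 37C; add viability dye (30 min, 37C) and read fluorescence; add luciferase substrate (30 min, RT) and read luminescence.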

For experiment [7], the target named is Peroxisome proliferator-activated receptor gamma (Homo sapiens) (UniProt P37231). The experiment in a line: qHTS assay to identify small molecule agonists of the peroxisome proliferator-activated receptor gamma (PPARg) signaling pathway (AID 743094; active means well fitted activation curve with a large enough effect in the signal ratio in the repeat runs, not every such curve was filed as active; the % refers to the signal ratio). The procedure, abridged:
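Cells from the PPARg UAS-bla HEK293H line are plated and incubated 5 h at 37C. Compounds in DMSO are pinned in and left 17 h at 37C. LiveBLAzer B/G substrate is then added for 1 h at room temperature before fluorescence is measured.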

Experiment [8] deals with Nuclear receptor subfamily 1 group I member 2 (Homo sapiens) (UniProt O75469). The experiment in a line: Human pregnane X receptor (PXR) activation by small molecules, qHTS assay (AID 1346985). Further: nearly all actives have a fitted effect of over 40% in size. Further: potency means the concentration at half of the fitted maximal effect. The method, boiled down: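 DPX-2 cells (HepG2 co-transfected with a PXR response element and a CYP3A4-promoter luciferase construct) were seeded at 2,000 per well, rested 5 hr at 37C, then exposed to DMSO-dissolved compounds for 24 hr. Activation was read as luciferase luminescence.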

“And” between values parts separate entries of the source, which are not always exact repeats. Equal entries are not always repeated. Inconclusive results are not listed. Some compounds were tested as several samples or in several runs, with calls that do not always agree. The source made the active and inactive calls. Unless noted, the call rests on the fitted dose curve; in most records, active means well fitted curve in the direction sought with a large enough effect in the repeat runs; inconclusive means weak or mixed curves; inactive means no such curve, though single readings can be large; an effect the other way counts as inactive or inconclusive.
On the % scale 0 is the no-effect control and ±100 the full control effect.

Sequence of Peroxisome proliferator-activated receptor gamma (Homo sapiens) (P37231 whole entry, looked up): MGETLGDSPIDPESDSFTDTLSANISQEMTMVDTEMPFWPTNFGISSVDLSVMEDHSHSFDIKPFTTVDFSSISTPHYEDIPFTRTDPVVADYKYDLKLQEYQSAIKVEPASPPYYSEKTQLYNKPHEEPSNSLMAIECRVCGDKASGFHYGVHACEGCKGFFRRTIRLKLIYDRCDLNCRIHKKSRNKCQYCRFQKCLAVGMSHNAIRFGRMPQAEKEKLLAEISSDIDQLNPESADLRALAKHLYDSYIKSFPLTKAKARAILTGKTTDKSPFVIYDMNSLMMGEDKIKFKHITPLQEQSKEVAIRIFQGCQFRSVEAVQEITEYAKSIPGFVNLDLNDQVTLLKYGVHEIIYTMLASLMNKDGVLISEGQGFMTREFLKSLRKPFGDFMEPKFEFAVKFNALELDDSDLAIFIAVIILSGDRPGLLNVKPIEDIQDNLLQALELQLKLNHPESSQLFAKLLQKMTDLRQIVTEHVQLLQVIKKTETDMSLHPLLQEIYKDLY
Sequence of Nuclear receptor subfamily 1 group I member 2 (Rattus norvegicus) (Q9R1A7 whole entry, looked up): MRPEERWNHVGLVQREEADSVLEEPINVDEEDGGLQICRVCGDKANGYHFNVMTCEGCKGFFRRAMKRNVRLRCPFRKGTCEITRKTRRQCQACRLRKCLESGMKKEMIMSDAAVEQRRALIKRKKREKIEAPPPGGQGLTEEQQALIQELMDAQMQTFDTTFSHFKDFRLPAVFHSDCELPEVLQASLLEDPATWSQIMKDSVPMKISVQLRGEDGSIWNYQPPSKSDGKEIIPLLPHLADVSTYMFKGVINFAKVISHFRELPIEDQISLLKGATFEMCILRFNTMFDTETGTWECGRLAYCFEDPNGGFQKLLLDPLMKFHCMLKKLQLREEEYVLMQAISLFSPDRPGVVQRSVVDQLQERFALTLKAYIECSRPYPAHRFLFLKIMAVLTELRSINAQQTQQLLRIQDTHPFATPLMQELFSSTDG
Sequence of Aryl hydrocarbon receptor (Homo sapiens) (P35869 whole entry, looked up): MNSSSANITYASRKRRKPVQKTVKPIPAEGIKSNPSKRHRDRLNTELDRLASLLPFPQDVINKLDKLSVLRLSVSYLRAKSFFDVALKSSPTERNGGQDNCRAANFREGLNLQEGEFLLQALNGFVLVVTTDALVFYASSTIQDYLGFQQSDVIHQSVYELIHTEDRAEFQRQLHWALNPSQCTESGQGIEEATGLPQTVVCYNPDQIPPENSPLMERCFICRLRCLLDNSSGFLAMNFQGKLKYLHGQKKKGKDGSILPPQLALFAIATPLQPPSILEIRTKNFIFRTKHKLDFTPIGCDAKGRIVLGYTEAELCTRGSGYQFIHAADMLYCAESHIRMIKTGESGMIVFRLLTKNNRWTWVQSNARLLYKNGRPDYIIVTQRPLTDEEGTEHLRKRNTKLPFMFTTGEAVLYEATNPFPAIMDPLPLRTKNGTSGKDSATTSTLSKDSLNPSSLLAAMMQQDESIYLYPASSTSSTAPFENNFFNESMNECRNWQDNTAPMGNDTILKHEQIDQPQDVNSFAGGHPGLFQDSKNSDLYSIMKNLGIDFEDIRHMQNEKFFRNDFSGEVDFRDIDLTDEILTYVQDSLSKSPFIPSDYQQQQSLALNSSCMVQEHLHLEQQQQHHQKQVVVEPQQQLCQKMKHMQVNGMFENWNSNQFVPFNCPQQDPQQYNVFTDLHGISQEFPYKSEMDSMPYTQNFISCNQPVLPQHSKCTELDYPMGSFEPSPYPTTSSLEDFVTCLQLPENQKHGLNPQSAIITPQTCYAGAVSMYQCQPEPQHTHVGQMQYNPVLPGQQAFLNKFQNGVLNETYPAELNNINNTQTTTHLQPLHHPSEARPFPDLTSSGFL

In the case of `CN1CCN2c3ncccc3Cc3ccccc3C2C1` (stereo not given), the Potency result in experiment [1] and in experiment [2] was “inactive” each time. In experiment [3], the max activation was -0.13% (inactive). For the same molecule, the Potency in experiment [4] was 15.8 µM (active).
Regarding `CCSc1ccc2c(c1)N(CCCN1CCN(C)CC1)c1ccccc1S2`, the Potency entry in experiment [5], in experiment [6], in experiment [1], in experiment [7], in experiment [2] and in experiment [8] was “inactive” throughout. Besides, the max activation in experiment [3] is -0.528% (inactive).
For `C=C1CC[C@H](O)CC1=C/C=C1\CCC[C@]2(C)[C@@H]([C@H](C)CC[C@@H](O)C(C)(C)O)CC[C@@H]12`, the Potency result in experiment [5], in experiment [1], in experiment [2] and in experiment [4] was “inactive” each time. Moreover, the max activation in experiment [3] was 5.8% (inactive).
For the molecule `COC(=O)C1=C(C#N)NC(C)=C(C(=O)OC(C)C)C1c1cccc([N+](=O)[O-])c1` (stereo not given), the Potency entry in experiment [6] and in experiment [2] was “inactive” in each case. The Potency in experiment [3] is 7.94 µM (active).
In the case of `COC(=O)[C@H]1[C@H]2C[C@@H]3c4[nH]c5ccccc5c4CCN3C[C@H]2C[C@@H](OC(=O)c2cc(OC)c(OC)c(OC)c2)[C@@H]1OC`, the Potency is 6.68 µM (active) and inactive in experiment [5]; 13.3 µM (active) and 6.68 µM (active) in experiment [6]. Further, the Potency entry in experiment [1], in experiment [2] and in experiment [8] was “inactive” each time. The max activation in experiment [3] was -18.7% (inactive).
As for `CC[N+](C)(C)Cc1ccccc1Br`, the Potency entry in experiment [5], in experiment [6], in experiment [1], in experiment [7] and in experiment [2] was “inactive” throughout. In addition, the max activation in experiment [3] is -1.23% (inactive).
Regarding `CCCC(=O)Nc1c(I)cc(I)c(CC(CC)C(=O)O)c1I` (stereo not given), the Potency result in experiment [7] and in experiment [2] was “inactive” each time. In addition, the max activation in experiment [3] is -4.56% (inactive). The Potency in experiment [4] was 22.4 µM (active).
As to `C[C@]12CCC(=O)C=C1CC[C@@H]1[C@@H]2[C@@H](O)C[C@@]2(C)[C@H]1CC[C@]2(O)C(=O)COP(=O)(O)O`, the Potency entry in experiment [5], in experiment [1], in experiment [7] and in experiment [2] was “inactive” in each case. The max activation in experiment [3] is 11.6% (inactive).
With `NC(=O)Oc1ccc(Cc2ccccc2)cc1`, the Potency entry in experiment [5], in experiment [6], in experiment [1], in experiment [7], in experiment [2] and in experiment [8] was “inactive” each time. Besides, in experiment [3], the max activation is -0.809% (inactive).
`C#C[C@]1(O)CC[C@H]2[C@@H]3CCC4=C(CCC(=O)C4)[C@H]3CC[C@@]21C`: the Potency entry in experiment [5], in experiment [6], in experiment [1], in experiment [7], in experiment [2] and in experiment [8] was “inactive” each time. Besides, the max activation in experiment [3] was 5.01% (inactive).
Take `CO[C@@H]1[C@@H](O[C@@H]2O[C@H](C)[C@@H](O[C@H]3C[C@@](C)(O)[C@@H](O)[C@H](C)O3)[C@H](N(C)C)[C@H]2O)[C@@H](CC=O)C[C@@H](C)[C@@H](O[C@@H]2CC[C@H](N(C)C)[C@@H](C)O2)/C=C/C=C/C[C@@H](C)OC(=O)C[C@H]1O`: the Potency entry in experiment [5], in experiment [1], in experiment [7] and in experiment [2] was “inactive” throughout. In experiment [3], the max activation is -4.61% (inactive).
For `COc1ccc(C(=O)CCC(=O)O)c2ccccc12`, the Potency result in experiment [5], in experiment [6], in experiment [1], in experiment [2], in experiment [4] and in experiment [8] was “inactive” each time.
Consider `CCc1ccc(S(=O)(=O)O)cc1`, for which the Potency result in experiment [5], in experiment [1], in experiment [7], in experiment [2] and in experiment [8] was “inactive” throughout. Moreover, the Potency in experiment [6] is 11.9 µM (active). In addition, in experiment [3], the max activation was -0.665% (inactive).
With `N[C@H](CC(=O)O)C(=O)O`, the Potency entry in experiment [5], in experiment [6], in experiment [1] and in experiment [2] was “inactive” each time. In addition, the max activation in experiment [3] was 2.19% (inactive).
Consider `NC(=S)N=Nc1ccc(NN=C(N)N)cc1`, for which the Potency was 23.7 µM (active) in experiment [5], 11.9 µM (active) in experiment [6] and 29.8 µM (active) in experiment [1]. The Potency entry in experiment [2], in experiment [4] and in experiment [8] was “inactive” each time.
As for `O=C(O)[C@H](CC(=O)N1C[C@H]2CCCC[C@H]2C1)Cc1ccccc1`, the Potency result in experiment [5], in experiment [6], in experiment [1], in experiment [7] and in experiment [2] was “inactive” in each case. In experiment [3], the max activation is -2.62% (inactive).
Regarding `CN(C)C=Nc1c(I)cc(I)c(CCC(=O)O)c1I`, the Potency entry in experiment [5], in experiment [6], in experiment [1] and in experiment [2] was “inactive” throughout. In addition, the max activation in experiment [3] was -2.71% (inactive). Further, in experiment [8], the Potency is 14.1 µM (active).
In the case of `CO[C@H]1C[C@H](O[C@@H]2/C(C)=C/C[C@@H]3C[C@@H](C[C@]4(CC[C@H](C)[C@@H](C5CCCCC5)O4)O3)OC(=O)[C@@H]3C=C(C)/C(=N/O)[C@H]4OC/C(=C\C=C\[C@@H]2C)[C@]43O)O[C@@H](C)[C@@H]1O`, the Potency result in experiment [5], in experiment [6], in experiment [1], in experiment [2], in experiment [4] and in experiment [8] was “inactive” in each case.
Take `CC1CCC(NC(=O)N(CCCl)N=O)CC1` (stereo not given): the Potency result in experiment [5], in experiment [1], in experiment [7], in experiment [2] and in experiment [4] was “inactive” each time. In experiment [3], the Potency is 5.01 µM (active).
As for `S=C1SCN(Cc2ccccc2)CN1Cc1ccccc1`, the Potency entry in experiment [5], in experiment [6], in experiment [1] and in experiment [2] was “inactive” throughout. The max activation in experiment [3] is 2.55% (inactive). Also, the Potency in experiment [8] was 14.1 µM (active).
Regarding `CCCCCCOc1ccc(C(=N)N(CCCC)CCCC)c2ccccc12`, the results for the Potency in experiment [5] and in experiment [1] were 16.8 µM (active) and 18.8 µM (active), respectively. The Potency entry in experiment [6] and in experiment [2] was “inactive” each time. Further, the max activation in experiment [3] was -20.9% (inactive).
Consider `CN[C@@H]1[C@@H](O)[C@@H](O[C@@H]2[C@@H](O)[C@H](O[C@H]3O[C@H](CN)[C@@H](O)[C@H](O)[C@H]3O)[C@@H](N)C[C@H]2NC(=O)C(O)CN)OC[C@]1(C)O` (stereo not given in full), for which the Potency entry in experiment [5], in experiment [6], in experiment [1], in experiment [2] and in experiment [8] was “inactive” in each case. Also, the max activation in experiment [3] was -5.41% (inactive).
For the molecule `COCC(=O)Nc1cc(Sc2ccccc2)ccc1N=C(NC(=O)OC)NC(=O)OC`, the Potency result in experiment [5], in experiment [1], in experiment [7], in experiment [2] and in experiment [8] was “inactive” each time. Also, the max activation in experiment [3] was 86.6% (inactive).
